Results on 29 compounds are retold here after PubChem BioAssay (Tox21).

Active and inactive are the calls of the source. A call without a number means that no potency is given here. The call rests on the fitted dose curve.
Potency means the concentration at half of the fitted maximal effect.

Sequence of Thyrotropin-releasing hormone receptor (Homo sapiens) (P34981 whole entry, looked up): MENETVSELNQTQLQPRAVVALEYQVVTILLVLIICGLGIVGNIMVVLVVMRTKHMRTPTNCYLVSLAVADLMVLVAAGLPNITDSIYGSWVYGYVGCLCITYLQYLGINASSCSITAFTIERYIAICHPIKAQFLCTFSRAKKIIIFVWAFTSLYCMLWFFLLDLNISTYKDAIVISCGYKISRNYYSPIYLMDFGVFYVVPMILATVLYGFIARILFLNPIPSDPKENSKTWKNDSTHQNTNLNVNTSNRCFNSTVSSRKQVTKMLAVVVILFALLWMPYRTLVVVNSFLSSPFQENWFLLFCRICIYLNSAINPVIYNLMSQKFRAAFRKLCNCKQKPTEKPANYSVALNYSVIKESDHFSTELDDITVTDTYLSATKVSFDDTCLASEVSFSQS

The assay concerns the target Thyrotropin-releasing hormone receptor (Homo sapiens) (UniProt P34981). In words: qHTS assay to identify small molecule agonists of the thyrotropin-releasing hormone receptor (TRHR) signaling pathway (AID 1346891). The conditions noted are these: TRHR-HEK293 calcium fluorescence, agonist mode; series mostly up to 57.6 µM; activation: at the top concentration. In outline: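 Readout was intracellular calcium fluorescence in TRHR-Hek293 cells. Cells were incubated 18 h, dye-loaded 2 h at 37 °C, and treated with compound in agonist mode.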
Regarding `O=Cc1ccccc1C=O`, the Potency result was “inactive”.
Regarding `C[C@]12CC[C@@H]3c4ccc(O)cc4CC[C@H]3[C@@H]1CC[C@@H]2O`, the Potency result was “inactive”.
On the same count and under the same terms, for `O=C1OC2(c3ccccc31)c1cc(I)c(O)c(I)c1Oc1c2cc(I)c(O)c1I` the value was 19.7 µM (active) [middle of 4 runs].
Still for that read-out and setting: as for `CC(=O)O[C@]1(C(C)=O)CC[C@H]2[C@@H]3C=C(Cl)C4=CC(=O)CC[C@]4(C)[C@H]3CC[C@@]21C`, the entry is “inactive”.
Regarding `O=C(CCCN1CCC(O)(c2ccc(Cl)cc2)CC1)c1ccc(F)cc1`, the Potency entry is “inactive”.
As for `O=C(O)CCCCCCCCCCCC(=O)O`, the Potency result is “inactive”.
Consider `Cc1ccc(C(C)(C)C)c(O)c1`, for which the “activation” value was -0.925% (inactive).
`C=C[C@H]1CN2CC[C@H]1C[C@H]2[C@H](O)c1ccnc2ccc(OC)cc12`: the Potency result was “inactive”.
In the case of `C=C[C@H]1CN2CC[C@H]1C[C@@H]2[C@@H](O)c1ccnc2ccc(OC)cc12`, the Potency entry was “inactive”.
For the compound `CCC/C=C/C=O`, the Potency entry is “inactive”.
On to `OC[C@H]1O[C@@H]2O[C@H]3[C@H](O)[C@@H](O)[C@@H](O[C@H]4[C@H](O)[C@@H](O)[C@@H](O[C@H]5[C@H](O)[C@@H](O)[C@@H](O[C@H]6[C@H](O)[C@@H](O)[C@@H](O[C@H]7[C@H](O)[C@@H](O)[C@@H](O[C@H]1[C@H](O)[C@H]2O)O[C@@H]7CO)O[C@@H]6CO)O[C@@H]5CO)O[C@@H]4CO)O[C@@H]3CO`, for which the Potency result was “inactive”.
On the same count and under the same terms, as for `CN(C)CCCN1c2ccccc2Sc2ccc(Cl)cc21`, the entry is “inactive”; as for `Cc1ccc(C)c(O)c1`, “inactive”; as for `COC(=O)CC(=O)OC`, “inactive”.
In the case of `Nc1ccc(O)c(N)c1`, the Potency result is “inactive”.
On the same count and under the same terms, as for `NCCS(=O)(=O)O`, the entry is “inactive”.
Still for that read-out and setting: as for `C[C@]12CC[C@@H]3c4ccc(O)cc4CC[C@H]3[C@@H]1CC[C@H]2O`, the entry is “inactive”; as for `c1ccc2ncccc2c1`, “inactive”.
Consider `COCCOCCOCCO`, for which the Potency entry is “inactive”.
On the same count and under the same terms, as for `CCCCCCCC/C=C\CCCCCCCC(=O)O`, the entry is “inactive”; as for `COc1cc([C@H]2Oc3cc([C@H]4Oc5cc(O)cc(O)c5C(=O)[C@@H]4O)ccc3O[C@@H]2CO)ccc1O`, “inactive”.
For the compound `C=CCCCCCCCCCC`, the Potency result is “inactive”.
Turning to `CC/C=C\C/C=C\C/C=C\CCCCCCCC(=O)O`, the Potency result is “inactive”.
On the same count and under the same terms, for `[O-]/[N+](=N\O)c1ccccc1` the value was “inactive”; for `Cc1cccc(Nc2ccccc2C(=O)O)c1C`, “inactive”; for `CC1(C)NC(=O)N(c2ccc([N+](=O)[O-])c(C(F)(F)F)c2)C1=O`, “inactive”.
The same measure, in the same setting: as for `CC(=O)OC(C)C`, the entry is “inactive”.
Same read-out and setting: as for `COC(=O)c1ccc(C)cc1`, the entry is “inactive”; as for `Oc1c(Cl)ccc(Cl)c1Cl`, “inactive”.
